Data on 7 compounds can be found in PubChem BioAssay (NCATS).

The structures appear in SMILES notation. Inconclusive results are not listed. Active and inactive are the calls of the source. The call rests on the fitted dose curve; in most records, active means well fitted inhibition curve with a large enough effect; inconclusive means small, poorly fitted or top-dose-only effect; inactive means flat fitted curve, though single readings scatter.

This assay concerns HACAT. The assay can be described thus: qHTS assay to identify novel small-molecules to repurpose for Merkel cell carcinoma treatment (AID 1296009). Further: nearly all actives have a fitted effect of over 60% in size. The note with it: MCC and control cell lines, CellTiter-Glo viability, 72 h; at 44.8 µM (top of the series) unless noted. A digest of the protocol: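 Dose-response viability screen; 72 hr exposure at 37 degree celsius; CellTiter-Glo added, 10 min room temperature, luminescence read; RLUs scaled between no-cell and DMSO wells.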
On the technique in general: Quantitative high-throughput screening tests each substance at several concentrations.
Consider `CCn1c(-c2nonc2N)nc2c(C#CC(C)(C)O)ncc(OCC3CCCNC3)c21` (configuration not stated), for which the outcome was inactive.

For the compound `CCn1c(-c2nonc2N)nc2c(C#CCO)ncc(OCCCN)c21`, the compound was called inactive.

As to `C/C(=N\N=C(N)N)c1cc(NC(=O)CCCCCCCCC(=O)Nc2cc(/C(C)=N/N=C(N)N)cc(/C(C)=N/N=C(N)N)c2)cc(/C(C)=N/N=C(N)N)c1`, the outcome was inactive.

Take `Cc1cc2c(c(=O)o1)C=C1CC[C@H]([C@H](C)Cn3cnc(=N)c4[nH]cnc43)C[C@@H]1O2`: the call was inactive.

In the case of `c1cc(NCCc2c[nH]c3ccccc23)cc(Nc2ccncc2)c1`, the call was inactive.

Turning to `CCc1ccccc1OC[C@@H](O)CN[C@H]1CCCc2ccccc21`, the result was inactive.

On to `CCc1cnc(N2CCC(c3nc(COc4ccc(-n5cnnn5)cc4)cs3)CC2)nc1`, for which the call was inactive.
